# Screening data from PubChem.
# Pf growth 48h: inhibits P. falciparum growth in the first generation, 48 h | AID 504832 | P. falciparum luciferase growth in erythrocytes, 48 h | 5.9% of 310,000 active | Potency, µM (highest dose often 28.7 µM), for the others: at the top dose activity change, negative = inhibition, most hits filed as inhibitors; note: potency is the fitted concentration of half-maximal effect; % is set by controls: 0 for no effect and ±100 for the full control effect
#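 Luciferase-expressing P. falciparum in infected erythrocytes (2% hematocrit, 0.1% parasitemia final) in RPMI 1640/0.5% Albumax were exposed to compound for 48 hours at 37 C, 5% CO2; growth read as luminescence.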
# Cycloheximide cs: counter-screen hit for Shiga toxin inhibitors, cycloheximide; cell reporter, cycloheximide protein synthesis inhibition counterscreen; max response, %; 12% of 300,000 active; AID 2314; in the data active = max response mostly above about 13%, no sharp cut-off; inactive = mostly below about 14%; note: read at 38.3 µM for the half of the compounds with a filed dose; 0% is about no effect
# SARS PLpro yeast: SARS-CoV PLP inhibition in yeast; S. cerevisiae expressing SARS-CoV PLpro, growth rescue; Potency, µM (top dose mostly 32.9 µM), for the others: top-dose activity, positive = growth rescue, actives largely listed as activators; 0.19% of 330,000 active; AID 485353; calls by dose curve; note: potency is the fitted concentration of half-maximal effect; 0% is about no effect; nearly all actives have a fitted effect of over 55% in size
# AMA1-RON2 inh: inhibitors of Plasmodium falciparum AMA1-RON2 interaction; 0.2% of 360,000 active; AlphaScreen AMA1-biotinylated RON2 peptide binding; AID 720542; Potency, µM (doses to about 58.2 µM), inactives show top-dose activity change, negative = inhibition, most hits filed as inhibitors;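 note: potency is the fitted concentration of half-maximal effect; 0% = vehicle wells and -100% = peptide control; nearly all actives have a fitted effect of over 45% in size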
#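 AMA1 (3D7) with his tag at 25 nM final met compounds first, then biotinylated RON2 peptide at 25 nM; detection used donor plus acceptor beads, 10 µg/mL apiece, read by AlphaScreen after 30 min at room temperature.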
# Pf growth 96h: inhibits malaria parasite growth, 96 h; P. falciparum luciferase reporter growth, 96 h; Potency, µM (top dose mostly 28.7 µM), without a hit: at the top dose activity change, negative = inhibition, usual class: inhibitors; 6.9% of 320,000 active; note: potency is the fitted concentration of half-maximal effect; % is set by controls: 0 for no effect and ±100 for the full control effect
#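 Two parasite generations (96 h, 37 C, 5% CO2) of compound exposure in infected erythrocytes (0.05% parasitemia, 2% hematocrit). Luciferase-reporter P. falciparum; decreased luminescence indicates inhibited growth, aimed at apicoplast-acting delayed death.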
# Shiga inhibitor: blocks Shiga toxin action in Vero cells; inhibition, % at 38.7 µM; Vero cells, Shiga toxin protein synthesis inhibition reporter; 9.2% of 290,000 active; in the data active = inhibition mostly above about 28%, no sharp cut-off; inactive = mostly below about 43%; note: 0% is about no effect
# * marks the source's active call; other numbers are inactive results; ? = inconclusive; · = no result shown; [ ] = remark or other dose. Sampled rows, rich in hits. Any-hit rate of the full collection: about 19%. Unless noted, calls come from the whole dose curve; as a rule, active = well fitted curve in the direction sought with a large enough effect; inconclusive = small, poorly fitted or top-dose-only effect, or another doubt; inactive = no such curve, though single readings can be large; an effect the other way counts as inactive or inconclusive.
SMILES,Pf growth 48h,Cycloheximide cs,SARS PLpro yeast,AMA1-RON2 inh,Pf growth 96h,Shiga inhibitor
CC(NC(=O)CCc1nc2cc(S(=O)(=O)N3CCOCC3)ccc2n1C)c1ccc(S(N)(=O)=O)cc1 (stereo not drawn),0.1%,-2.2,7.0%,-7.3%,?,-10.5
c1cncc(-c2cn(C[C@H]3CC[C@H](Cn4cc(-c5cccnc5)nn4)O3)nn2)c1,·,·,1.0%,-1.3%,·,·
O=C(COc1cccc(Cl)c1)Nc1ccc2c(c1)CCC2,54.8%,38.1*,-37.1%,10.2%[11.6 µM],0.0%,77.9*
CC(=O)c1cc2c(cc1NC(=O)Cn1nc(-c3ccc(C)cc3)ccc1=O)OCO2,?,-6.7,1.0%,14.8%,-21.6%,-4.1
COCCN(CCOC)C(=O)c1cc2c(=O)n3ccccc3nc2s1,34.3%,33.7*,0.1%,15.5%,2.9%,22.7
Cc1cc(C(=O)CN2C(=O)c3ccccc3S2(=O)=O)c(C)n1CC1CCCO1 (stereo not drawn),2.08µM*,-8.5,-1.8%,-1.7%,9.7%,-23.7
Cc1ccc(C)c(NC(=O)CN(C)C(=O)c2ccc(-c3ccc(Cl)cc3)o2)c1,1.47µM*,·,-2.4%,3.1%,13.1µM*,·
CC(C)(C)n1nnnc1C(c1cccs1)N(Cc1cccnc1)Cc1ccco1 (stereo not drawn),10.4µM*,0.9,1.1%,-0.3%,7.38µM*,-1.9
COc1ccc(CN(C)CC(=O)NC2CCCc3ccccc32)cc1OC (stereo not drawn),-3.3%,3.6,-0.7%,16.9%,-23.7%,-14.1
COc1ccc(-c2ccc(CN3C(C)C(=O)N(Cc4cn(CCC5OCCCO5)nn4)CCS3(=O)=O)cc2)cc1 (stereo not drawn),·,·,·,-17.2%,·,·
O=C(O)c1ccc(Cl)c(NCc2cccs2)c1,0.2%,-3.3,1.4%,0.9%,-24.8%,-7.2
Cc1nn(Cc2ccccc2)c(Cl)c1/C=C/C(=O)OCC(=O)N(C)C1CCS(=O)(=O)C1 (stereo not drawn),-25.4%,7.4,2.5%,-2.7%,?,-15.3
Cc1cccc(NC(=O)COC(=O)c2c(-c3ccccc3)noc2C)c1,·,·,·,-10.2%,·,·
O=C(Nc1ccc(N2CCOCC2)cc1)c1ccc(COc2ccccc2)cc1,-6.9%,-2.4,4.2%,5.2%,?,39.8
O=C(Nc1cccc(F)c1)/C(=C/c1ccco1)NC(=O)c1ccco1,-2.9%,20.3*,-6.1%,12.8%,-25.9%,25.5
COc1cccc(C(c2c(NC(=O)c3ccco3)sc(C)c2C)N2CCOCC2)c1 (stereo not drawn),4.65µM*,·,1.6%,-5.1%,3.29µM*,·
Cc1ccn2c(C(=O)c3ccc(Cl)cc3)cnc2c1,·,51.5*,1.6%,-5.4%,-31.6%,90.7*
O=C(NCCCO)c1ccc(CSc2nc3ccccc3[nH]2)cc1,63.9%,10.7*,0.4%,11.7%,1.8%,31.1
O=C(COC(=O)c1ccc(Cl)s1)c1ccc[nH]1,-4.3%,26.6*,0.1%,0.0%,32.8%,73.2*
COC(=O)c1ccc(/C=N/NC(=O)C2CC(=O)N(c3ccc(OC)cc3)C2)cc1 (stereo not drawn),?,-0.2,-4.7%,?,-0.3%,-4.6
CCOC(=O)c1nc(C)n(-c2ccc(Cl)cc2)n1,30.7%,19.8*,-7.4%,-13.7%,20.6%,11.8
NC(=O)[C@@H]1CCCN1,·,-1.9,·,·,·,-2.6
CCOc1ccc(CCNC(=O)COC(=O)c2ccc(C)s2)cc1OCC,-11.1%,11.6,-6.1%,1.9%,10.4µM*,43.6
O=C(COC(=O)c1cccc(Br)c1)NCC1CCCO1 (stereo not drawn),·,·,-5.6%,-0.1%,·,·
O=C(NCC1CCCN1S(=O)(=O)c1cccs1)c1ccc(F)c(F)c1 (stereo not drawn),-23.7%,·,-7.4%,-3.0%,12.1%,·
